YB-1 expr inh – YB-1 expression inhibition | U2OS, qRT-PCR YB-1 vs CDIP delta delta Cp, 16 h; active compounds read high; zero = DMSO, each unit about twofold | delta delta Cp (YB-1 minus CDIP) (no concentration beside the values) | 0.37% of 30,000 active;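 active means delta delta Cp rounded down to an integer at or above 3, about 3 SD of DMSO wells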;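 further: higher means less YB-1 transcript or more CDIP transcript relative to DMSO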
Hedgehog inh – blocks Sonic Hedgehog signaling; Shh-LIGHT2 Gli-luciferase reporter, 30 h; 2.1% of 22,000 active; inhibition, % (concentration not given with the values);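 active means mean inhibition across valid replicates above about 65%, limit read from the data; inconclusive means mean under the limit, yet half or more replicates past it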;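 further: pathway switched on by Shh-conditioned medium diluted 1 in 25 in low serum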
NOMO-1 viab – STK33 inhibitor candidate reducing NOMO-1 cell viability | NOMO-1 AML viability, CellTiter-Glo luminescence, 72 h | inhibition, % (no concentration beside the values) | 7.5% of 37,000 active | AID 2330; in the data active means inhibition above about 80%; inconclusive means no clear call, values can overlap the other calls
MITF inh – blocks MITF activity; TRPM1 promoter luciferase, luminescence, 24 h; inhibition, % (concentration not given with the values); 0.28% of 37,000 active; AID 2240; in the data active means inhibition above about 85%; inconclusive means no clear call, values can overlap the other calls; inactive means below about 68%;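 further: human melanocyte line stably carrying TRPM1 promoter luciferase reporter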
PD-1 reversal – activators reversing PD-1 mediated T-cell inhibition. primary human CD4 T cells, PD-L1 beads, CellTiter-Glo 96 h. activation, % (test concentration not listed). 29,000 tested, under 10 active; call rule not given here;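 further: 0% = median vehicle wells and 100% = positive control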
The depositor's hits bear a star; ? = inconclusive; nt = no result given. Compounds with a hit are over-represented: about 7.4% of the library has one in this group of screens.

SMILES	YB-1 expr inh	Hedgehog inh	NOMO-1 viab	MITF inh	PD-1 reversal
C[C@@H]1CN([C@H](C)CO)C(=O)c2cccc(NC(=O)CCCCCC(=O)Nc3ccccc3N)c2O[C@@H]1CN(C)CC1CC1	-0.0057	nt	46	-14	2
O=C(Cn1cnc2sc(-c3ccccc3)cc2c1=O)NCc1ccco1	nt	nt	116*	-8	nt
C[C@H]1CN([C@@H](C)CO)C(=O)Cc2cc(NS(=O)(=O)c3ccc(Cl)cc3)ccc2O[C@H]1CN(C)Cc1ccccc1	0.63	45	101*	26	0
C[C@@H]1CN([C@H](C)CO)C(=O)Cc2cc(NC(=O)CCCCCC(=O)Nc3ccccc3N)ccc2O[C@H]1CN(C)Cc1ccc(Oc2ccccc2)cc1	-0.076	nt	125*	-1	2
O=[N+]([O-])c1nn(-c2ccccc2)n(O)c1=NC1CCN(Cc2ccccc2)CC1	nt	nt	114*	62	nt
C[C@H]1CN([C@@H](C)CO)C(=O)Cc2cc(N(C)C)ccc2O[C@H]1CN(C)Cc1ccc(C(=O)Nc2ccccc2N)cc1	-0.14	nt	141*	31	-1
CC(NCCc1ccc(O)cc1)C(O)c1ccc(O)cc1 (configuration not stated)	-0.48	36	-2	11	nt
C[C@H]1CN([C@@H](C)CO)C(=O)c2cc(NC(=O)Nc3ccc4c(c3)OCO4)ccc2O[C@H]1CN(C)Cc1ccncc1	0.018	nt	95*	-3	2
COc1ccc(NC(=O)CSc2nnc3sc4ccccc4n23)cc1	nt	nt	-13	-23	1
C[C@@H]1CN([C@H](C)CO)C(=O)Cc2cc(NC(=O)Nc3ccc(C(F)(F)F)cc3)ccc2O[C@H]1CN(C)S(=O)(=O)c1ccc(F)cc1	0.25	12	6	25	1
C=CCNC(=S)N1N=C2c3ccccc3CCC2C1c1ccccc1Cl (configuration not stated)	-0.17	nt	109*	6	-1
COc1ccc([Si](C)(C)[C@H]2[C@H](CC(=O)N3Cc4ccccc4C[C@H]3CO)O[C@@]3(C(=O)N(C)c4c(Br)cc(C)cc43)[C@@H]2C)cc1	-0.042	nt	nt	nt	nt
O=C(CC1(O)C(=O)N(Cc2ccc(Cl)cc2)c2ccc(Cl)cc21)c1ccco1 (configuration not stated)	nt	nt	114*	25	2
CC(C)c1ccc(NCC(O)COc2ccc(Cl)c(Cl)c2)cc1 (configuration not stated)	-0.48	-46	117*	1	-3
C[C@@H]1C[C@H]2[C@@H]3CCC4=CC(=O)C=C[C@]4(C)[C@@]3(F)[C@@H](O)C[C@]2(C)[C@@]1(O)C(=O)CO	0.15	18	5	-32	-3
O=C(CC1(O)C(=O)N(Cc2cccc3ccccc23)c2ccccc21)c1ccc(F)cc1 (configuration not stated)	nt	nt	84*	45	nt
Cc1ccc(C(=O)Nc2ccccc2C(=O)NCc2ccco2)cc1[N+](=O)[O-]	nt	nt	14	-25	nt
COc1cccc(C(=O)OCC(=O)c2ccccc2)c1OC	-0.18	-29	-20	-29	0
O=C(NCCNc1ccc(C(F)(F)F)cc1[N+](=O)[O-])c1ccc(F)cc1	nt	nt	18	0	-2
O=C(Cn1cnc2ccccc2c1=O)Nc1ccc(Br)cc1F	nt	nt	11	11	nt
C[C@@H]1CN([C@H](C)CO)C(=O)Cc2cc(NC(=O)c3ccncc3)ccc2O[C@@H]1CN(C)Cc1ccc(C(=O)Nc2ccccc2N)cc1	-0.18	nt	61	-12	0
CC(C)(C)C(=O)OC[C@H]1O[C@@H](n2cnc3c(N)ncnc32)C[C@@H]1OC(=O)C(C)(C)C	8.3*	-30	0	-6	0
COc1ccc(C(Nc2ccccn2)c2cc(Cl)c3cccnc3c2O)cc1[N+](=O)[O-] (configuration not stated)	nt	nt	113*	45	nt
O=C(O)c1ccc2nc(CCc3nc4ccc(C(=O)O)cc4[nH]3)[nH]c2c1	0.39	nt	5	-11	1
CC(=O)[C@@]1(O)CC[C@H]2[C@@H]3C[C@H](C)C4=CC(=O)C=C[C@]4(C)[C@@]3(F)[C@@H](O)C[C@@]21C	-0.14	67*	-13	-36	nt
SMILES	YB-1 expr inh	Hedgehog inh	NOMO-1 viab	MITF inh	PD-1 reversal
C[C@@H]1CN([C@H](C)CO)C(=O)Cc2cc(NC(=O)Cc3cn(C)c4ccccc34)ccc2O[C@H]1CN(C)Cc1ccc(C(F)(F)F)cc1	0.00043	14	133*	3	-4
COc1ccc(CN(C)C[C@H]2Oc3ccc(NC(=O)Nc4ccc(OC)cc4)cc3C(=O)N([C@@H](C)CO)C[C@@H]2C)cc1	-0.044	nt	13	-3	nt
C[C@H](CO)N1C[C@H](C)[C@@H](CN(C)S(=O)(=O)c2ccc(Cl)cc2)Oc2c(NC(=O)CCCCCC(=O)Nc3ccccc3N)cccc2C1=O	-0.41	nt	88*	16	0
Cc1cccc(NC(=O)Cn2cnc3sc(-c4ccccc4)cc3c2=O)c1	nt	nt	13	-9	2
C[C@H]1CN([C@@H](C)CO)C(=O)Cc2cc(NC(=O)Nc3ccccc3)ccc2O[C@H]1CN(C)Cc1ccc(-c2ccccc2)cc1	1.1	-32	-21	-17	2
C[N+]1(C/C=C2/COCO2)CCCCC1	-0.11	-15	3	-14	-1
Cc1ccc(N/C(=N/C(N)=S)c2ccccc2)cc1	0.25	-6	-11	-25	-2
C[C@@H]1CN([C@@H](C)CO)C(=O)c2cc(NC(=O)Nc3ccccc3)ccc2O[C@H]1CN(C)Cc1ccc(Cl)c(Cl)c1	0.1	18	124*	?	1
C=CCN1C(=O)CN2c3ccccc3C(C)(C)C12C (configuration not stated)	-0.45	nt	-11	9	1
C[C@H]1CN([C@@H](C)CO)C(=O)Cc2cc(NC(=O)CCCCCC(=O)Nc3ccccc3N)ccc2O[C@H]1CN(C)Cc1ccc(-c2ccccc2)cc1	-0.57	nt	142*	22	-3
CC12CC3(C)CC(C)(C1)CC(C(=O)O)(C2)C3	-0.69	17	27	2	0
C[C@H](CO)N1C[C@H](C)[C@H](CN(C)Cc2ccc(Cl)c(Cl)c2)Oc2ccc(NS(=O)(=O)c3ccc(F)cc3)cc2CC1=O	0.047	-9	107*	2	0
Cc1ccc(C(O)c2nccc3ccccc23)cc1 (configuration not stated)	-0.041	23	-1	-8	2

Bioassay records from PubChem.
